Bioassay records: PubChem, National Center for Advancing Translational Sciences (NCATS)
TRHR agonist = agonists of human TRH receptor; P34981; 360,000 tested, 0.18% active; activation, % at 2 µM; TRHR cells, calcium flux fluo-8, FDSS agonist mode; note: 0% is about no effect
Target sequence (P34981 whole entry, looked up): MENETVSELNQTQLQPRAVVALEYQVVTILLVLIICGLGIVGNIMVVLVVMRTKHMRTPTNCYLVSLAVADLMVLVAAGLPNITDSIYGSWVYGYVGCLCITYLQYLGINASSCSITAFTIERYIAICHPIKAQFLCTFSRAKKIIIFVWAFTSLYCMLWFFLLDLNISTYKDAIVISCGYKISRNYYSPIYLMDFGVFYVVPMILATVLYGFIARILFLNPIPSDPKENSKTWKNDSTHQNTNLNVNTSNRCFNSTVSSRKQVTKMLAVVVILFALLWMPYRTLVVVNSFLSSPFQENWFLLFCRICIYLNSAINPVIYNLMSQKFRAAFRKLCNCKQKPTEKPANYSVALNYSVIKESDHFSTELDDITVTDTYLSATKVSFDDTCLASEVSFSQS
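Steps: seed TRHR cells overnight; add fluo-8 no-wash Ca dye, RT 30 min–1.5 h; record 10 s baseline; pin-transfer compounds; monitor fluorescence 1 cycle/s for the agonist window. Calcium increases flag candidate agonists.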
D1 potentiator = enhances dopamine response at the human D1 receptor; HEK293 TREx D1 cells, calcium flux, dopamine EC20 potentiation; potentiation, % at 10 µM; 360,000 tested, 0.036% active; AID 504651; in the data active = potentiation above about 30%; note: 0% is about no effect
D1 ag = human D1 receptor agonism | 360,000 tested, 1% active | activation, % at 2 µM | P21728 | HEK293 T-REx D1 cells, calcium flux, agonist mode | AID 504660; note: 0% is about no effect
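Inducible HEK293 T-REx D1 cells, force-coupled to calcium signalling, were plated at 4000 cells/well with tetracycline and held overnight at 30 C. After no-wash calcium dye loading, compound-evoked calcium rise over 180 s flagged agonists.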
D1 antag = human D1 dopamine receptor antagonism; HEK293 TREx D1 cells, calcium flux, dopamine EC80; stronger effect = lower value; P21728; activity change, negative = inhibition, % at 10 µM; 360,000 tested, 3.2% active; in the data active = activity change below about -30%; note: % is set by controls: 0 for no effect and ±100 for the full control effect
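Using tetracycline-induced force-coupled D1 Hek293 cells and a calcium dye, signals were followed for 180 s after compound, then for 180 s after EC80 dopamine, to detect inhibitors.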
TRHR enhancer = TRH receptor (human) allosteric enhancement; P34981; TRHR cells, fluo-8 calcium fluorescence, EC20 TRH enhancement; enhancement, % at 2 µM; 360,000 tested, 0.66% active; AID 493056; in the data active = enhancement above about 30%; note: 0% is about no effect
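TRHR-expressing cells loaded with fluo-8 calcium dye were read kinetically (ex 480/em 530) during compound addition, then stimulated with an EC20 of TRH (10 nM final). Enhancement of the Gq-mediated intracellular calcium response was scored.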
* marks the source's active call; other numbers are inactive results. Only some compounds are listed: those with a hit (about 4.7% of all), similar ones and a draw of the others. Cut-off read from the data, not from the text of the source, unless noted: active = activation above about 30%; inactive = the rest.

CCOC(=O)N1CCN(CCC(=O)c2ccc(OC)cc2)CC1 was read as TRHR agonist 0, D1 potentiator 6, D1 ag -2, D1 antag -35* and TRHR enhancer 7.
`CCC(=O)NC(c1ccc(F)cc1)c1cc(Cl)c2cccnc2c1O` (stereo unspecified) gave TRHR agonist 3, D1 potentiator 6, D1 ag 8, D1 antag -7 and TRHR enhancer 3.
For CCOc1ccccc1N(C)S(=O)(=O)c1ccc2c(c1)CC(C)N2C(=O)C1CC1 (stereo unspecified) the results were TRHR agonist 0, D1 potentiator -8, D1 ag 20, D1 antag -32* and TRHR enhancer -4.
Screening NC1=NN=C(N2N=C(c3ccc(Br)cc3)CC2(O)C(F)(F)F)n2ncnc2C1 (stereo unspecified) returned TRHR agonist 0, D1 potentiator -8, D1 ag 2, D1 antag -45* and TRHR enhancer -8.
COC(=O)CSc1nc2sc3c(c2c(=O)n1-c1ccc(OC)cc1)CCN(C)C3 was read as TRHR agonist 2, D1 potentiator 2, D1 ag 2, D1 antag 3 and TRHR enhancer 33*.
CCc1ccccc1NC(=O)Cn1c(C(=O)OC)cc2oc(C)cc21 was read as TRHR agonist 0, D1 potentiator -2, D1 ag 0, D1 antag 5 and TRHR enhancer -4.
`COc1ccc(-c2nc(CNS(=O)(=O)c3ccc(F)cc3)cs2)cc1` gave TRHR agonist -2, D1 potentiator -1, D1 ag 24, D1 antag -32* and TRHR enhancer 0.
CCN1CCN(S(=O)(=O)c2ccc(Cl)c(C(=O)Nc3ccc(OC(F)F)cc3)c2)CC1 was read as TRHR agonist -1, D1 potentiator -13, D1 ag 8, D1 antag -33* and TRHR enhancer -4.
`Cn1c(Nc2ccccc2)nc2ccccc21` gave TRHR agonist 0, D1 potentiator -2, D1 ag 3, D1 antag -46* and TRHR enhancer -2.
`FC(F)(F)c1nc(NCc2ccccc2)c2nnn(Cc3ccccc3)c2n1` gave TRHR agonist 3, D1 potentiator -13, D1 ag 4, D1 antag -11 and TRHR enhancer -1.
For Cc1ccc(C)c(COc2coc(CN3CCN(C(=O)c4ccco4)CC3)cc2=O)c1 the results were TRHR agonist -1, D1 potentiator 1, D1 ag 5, D1 antag 4 and TRHR enhancer 19.
Screening COc1cc(SC)ccc1C(=O)Nc1cccc(S(=O)(=O)NC2=NCCC2)c1 returned TRHR agonist 0, D1 potentiator -7, D1 ag 1, D1 antag -17 and TRHR enhancer 1.
Screening O=C(O)c1ccc(S(=O)(=O)c2ccc3c(c2)C(=O)N(c2ccc(Br)cc2)C3=O)cc1 returned TRHR agonist 0, D1 potentiator -8, D1 ag 3, D1 antag 5 and TRHR enhancer 3.
Screening Cc1sc(NC(=O)C2CCCCC2C(=O)O)c(C(N)=O)c1-c1ccccc1 (stereo unspecified) returned TRHR agonist 0, D1 potentiator 4, D1 ag 3, D1 antag 8 and TRHR enhancer 4.
COc1ccccc1NS(=O)(=O)c1ccc(NC(=O)N2CCCCC2)cc1 was read as TRHR agonist 0, D1 potentiator -9, D1 ag 4, D1 antag -46* and TRHR enhancer 5.
Screening Nc1ccc2nc(-c3ccccc3)c(-c3ccccc3)nc2c1 returned TRHR agonist 32*, D1 potentiator 9, D1 ag 61*, D1 antag 0 and TRHR enhancer 19.
Cc1ccc(S(=O)(=O)N2CCN(C(=O)COC(=O)/C=C/c3ccccc3)CC2)c(C)c1 was read as TRHR agonist 1, D1 potentiator -1, D1 ag 8, D1 antag -6 and TRHR enhancer 6.
Screening COc1ccc(CCC2(C)NC(=O)N(C(C)C(=O)N3c4ccccc4CC3C)C2=O)cc1 (stereo unspecified) returned TRHR agonist 0, D1 potentiator -10, D1 ag 3, D1 antag 7 and TRHR enhancer -3.
For CCOC(=O)Nc1ccc2nc3n(c(=O)c2c1)CCCCC3 the results were TRHR agonist 0, D1 potentiator 3, D1 ag 5, D1 antag 3 and TRHR enhancer 2.
COC(=O)c1c(-c2cccs2)csc1NC(=O)c1cc(OC)c(OC)c(OC)c1 was read as TRHR agonist 1, D1 potentiator 0, D1 ag 0, D1 antag -66* and TRHR enhancer -4.
